Each structure is given as a SMILES string. Hit rate of the full screen: of about 300,000 compounds, about 37,000 (12%) were called active. The list comes from a sample in which actives are over-represented; it also holds similar structures and randomly drawn compounds. Values without a mark were called inactive. No stated cut-off is given here; in the data, active means max response mostly above about 13% (no sharp cut-off); inactive means mostly below about 14%.

A short description of the test: Cycloheximide Counterscreen for Small Molecule Inhibitors of Shiga Toxin. Further: read at 38.3 µM for the half of the compounds with a filed dose; 0% is about no effect. To be noted: cell reporter, cycloheximide protein synthesis inhibition counterscreen; hits give high values.
As to `O=C(C1CCN(S(=O)(=O)Cc2ccccc2)CC1)N1CCCc2ccccc21`, the max response was 11.2%.

For `CCCCCC(=O)Nc1ccc(S(=O)(=O)Nc2ccc(Cl)nn2)cc1`, the max response was 5.65%.

In the case of `Cc1ccccc1OCCOc1ccc([N+](=O)[O-])cc1/C=N/n1cnnc1`, the max response was -2.75%.

For the molecule `COCCNC(=O)c1ccccc1NS(=O)(=O)c1ccc(C)c([N+](=O)[O-])c1`, the max response is -2.35%.

Consider `CCC(C)c1ccc(NC(=S)NCc2ccccn2)cc1` (centres undefined), for which the max response is 17.3% (active).

As for `CCC1(CC)NC(=O)N(CC(=O)OCC(=O)NC(=O)c2ccccc2)C1=O`, the max response was -1.66%.

As to `CCOC(=O)C1C(c2ccc(Cl)cc2)NC(=S)NC1(O)C(F)(F)F` (centres undefined), the max response is -4.55%.

For `O=C(NNc1ccccn1)c1ccc(Cl)nc1`, the max response is 2.34%.

With `N/C(=N\OC(=O)c1ccc2c(c1)OCO2)c1ccc(Br)cc1`, the max response was 32.7% (active).

As to `Cc1ccc(-c2noc(CSc3nnc(-c4ccccc4)n3C)n2)cc1`, the max response is -0.58%.

`O=C(CNC(=O)c1cc2c(s1)CCC2)Nc1ccccc1Br`: the max response is 28.4% (active).

On to `O=C1NC(c2ccccc2)Oc2ccccc21` (centres undefined), for which the max response was -1.34%.

Regarding `NC(=O)c1ccc(NC(=O)COC(=O)c2ccc([N+](=O)[O-])cc2)cc1`, the max response is 0.779%.

Turning to `CN(C)/C=C(/C(=O)c1ccc(Cl)c(Cl)c1)c1nnnn1-c1ccccc1`, the max response was 0.0457%.

On to `COc1ccc(OC)c(CCNC(=O)c2nn(C)c3c2CS(=O)(=O)c2ccccc2-3)c1`, for which the max response is -1.16%.

Consider `CC(C)(C)NCCCOc1ccc(Cl)cc1C(C)(C)C`, for which the max response is -3.93%.

Turning to `O=C(CNC(=O)c1cccnc1)N/N=C/c1cc(Br)c(O)c(Br)c1`, the max response is -1.81%.

For `O=C(NCCc1c[nH]c2ccccc12)c1cc2ccccc2oc1=O`, the max response was 52.8% (active).

Regarding `COc1cc(/C=N\NC(=O)CNC(=O)c2cccc([N+](=O)[O-])c2)ccc1O`, the max response was 2.84%.

`CC(C)Sc1ncnc2c1cnn2-c1ccccc1`: the max response was 46.6% (active).

On to `CC(C)(C)c1ccc(C(=O)N2CCN(CCNC(=O)C(=O)Nc3ccc(F)cc3)CC2)cc1`, for which the max response is 5.93%.

On to `O=C(/C=C/c1ccc(Cl)cc1)NCCCn1ccnc1`, for which the max response is 13.1% (active).

Consider `Cc1cnc(NC(=O)CSc2nnc(-c3ccc(Cl)cc3Cl)n2N)s1`, for which the max response is 24.6% (active).

Take `CCC1Oc2ccccc2N(CC(=O)NCCCN2CCN(CC)CC2)C1=O` (centres undefined): the max response is -1.43%.

On to `Cc1sc(NC(=O)C2C3CCC(O3)C2C(=O)O)c(C(=O)OC(C)C)c1-c1ccc(Cl)cc1` (centres undefined), for which the max response is -2.64%.

For the molecule `COc1ccc(NC(=O)c2sc(N)nc2-c2ccccc2)cc1`, the max response is 1.95%.

`O=S(=O)(NC1CC2CCC1C2)c1ccc(Cl)cc1` (centres undefined): the max response was -1.85%.

For `COc1ccc(C2NC(=O)c3ccccc3N2)cc1` (centres undefined), the max response is 19.8% (active).

Regarding `CCC(=O)Nc1ccc2c(c1)nc(CCN1CCN(c3ccccn3)CC1)n2C`, the max response was -2.39%.

For `O=C(CCCN1CCc2[nH]c3ccc(F)cc3c2C1)c1ccc(F)cc1`, the max response was -1.91%.

On to `CCN(CC)N=Nc1cccc(NC(C)=O)c1`, for which the max response is 15.1% (active).

On to `COc1ccc(S(=O)(=O)N(C)CC(=O)NCCCN2CCOCC2)cc1Cl`, for which the max response is -1.58%.

As to `Cc1ccc(OCC(=O)NCCCNC(=O)c2ccco2)cc1C`, the max response is -3.33%.

With `N#C/C(=C1\CCCN1)c1nc(-c2ccccc2)cs1`, the max response is 23% (active).

With `CCOC(=O)N1CCN(CCC(=O)Nc2ccccc2)CC1`, the max response is -2.64%.

With `Cc1ccc(-n2nc3c(=O)n(C(C)C(=O)NCc4ccc5c(c4)OCO5)nc(C)c3c2C)cc1` (centres undefined), the max response is 7.33%.

On to `CC(NC(=O)Nc1ccccc1)c1ccccc1` (centres undefined), for which the max response was 14.1%.

Regarding `COc1ccc(CN2CCCC(C(=O)c3ccc(Cl)cc3)C2)cc1Cn1cncn1` (centres undefined), the max response is -7%.

Take `Cc1ccc(S(=O)(=O)NC2CCCCCC2)cc1C(N)=O`: the max response is -1.91%.

For the molecule `Cc1csc(NC(=O)CSc2ccc(-c3ccc(F)cc3)nn2)n1`, the max response was -6.44%.

For `Cc1ccc(-c2nc(SCC(=O)Nc3ccccc3OC(F)F)c3c(C)c(C(=O)O)sc3n2)cc1`, the max response is -2.74%.

With `NS(=O)(=O)c1ccc(CCNc2nc(C(F)(F)F)nc3ccccc23)cc1`, the max response was -0.703%.

For the molecule `Cc1ccc(C(=O)NC(=S)Nc2ccccc2C)cc1`, the max response is 43.9% (active).

With `COc1ccc(Nc2nc(NCc3ccco3)nc(N/N=C/c3ccccc3Cl)n2)cc1`, the max response was 16.9% (active).

Take `COc1ccc(-c2nc(CCNC(=O)c3ccc(Br)o3)cs2)cc1`: the max response was 13.1%.

As for `CC(C)Oc1ccccc1C(=O)NC(CO)C(=O)O` (centres undefined), the max response was 5.75%.

With `OC(COc1ccc(Br)cc1)CN1CCCC1` (centres undefined), the max response is -1.85%.

With `O=C(CCl)NNc1nc(-c2ccccc2)c2cc(Cl)ccc2n1`, the max response was -5.34%.

With `C=CCc1cccc2cc(C(=O)OCC)c(=O)oc12`, the max response was -2.44%.

Take `O=C(NC1Cc2ccccc2C1)c1cc(COc2cccc(C(F)(F)F)c2)on1`: the max response is -3.57%.

As to `CC(=NCc1ccco1)c1c(C(F)(F)F)[nH]n(-c2nc3ccccc3s2)c1=O`, the max response was 48.5% (active).

As to `O=C(CSCc1c(F)cccc1Cl)NCC1CCCO1` (centres undefined), the max response is 13.1%.

In the case of `CC(C)CC(=O)N1CCN(Cc2ccccc2Br)CC1`, the max response is -2%.

For the molecule `Cc1ccc(NC(=O)Nc2cccnc2)cc1`, the max response is 24.6% (active).

For the molecule `COc1ccccc1N1CCN(C(=O)c2c(-c3c(Cl)cccc3Cl)noc2C)CC1`, the max response was -1.33%.

As for `O=C(C1CCC(=O)N(C2CC2)C1)N1CCN(c2ccc(Cl)cc2)CC1` (centres undefined), the max response was -2.23%.

Take `COc1ccc2[nH]c(C(=O)N/N=C/c3cc(OC)c(OC)c(OC)c3)cc2c1`: the max response was 13.6%.

As for `Cc1nnc(CN(C)Cc2cn[nH]c2-c2ccc(-c3ccccc3)cc2)o1`, the max response is 14.6% (active).

Consider `O=C(NC1C2CC3CC(C2)CC1C3)c1ccc(N2CCNCC2)c([N+](=O)[O-])c1` (centres undefined), for which the max response was -2.96%.

For the molecule `COc1ccc(/C=C/C(=O)c2cc(Br)ccc(=O)c2O)cc1`, the max response is -1.31%.

As for `COc1ccc2c(c1)CCc1c(C(=O)N3CCCC3)noc1-2`, the max response is 36.2% (active).

Turning to `Cc1cc(NC(=O)CSc2nc(C(C)C)nc3sc4c(c23)CCC(C)C4)no1` (centres undefined), the max response was -1.25%.

Regarding `O=[N+]([O-])c1ccc2c(c1)C(O)n1nc(-c3ccccc3)nc1S2` (centres undefined), the max response was -1.52%.

In the case of `CCCc1nc2c(c(=O)c3ccccc3n2C)c(=O)n1-c1cc(C)cc(C)c1`, the max response was -0.943%.

Regarding `COc1ccc(CCNC(=O)/C(C#N)=C2\N=C(NC(=O)c3cccs3)c3ccccc32)cc1`, the max response is -2.25%.

For the molecule `COCCCNc1nc2c(-c3cccc(C(F)(F)F)c3)nnn2c2ccccc12`, the max response was -2.05%.

With `COc1ccc(OC)c(CNC(=O)c2cc(=O)[nH]c3ccc(S(=O)(=O)N4CCCC4)cc23)c1`, the max response was 11.5%.

In the case of `COc1ccc(NS(=O)(=O)c2ccc(N3CCOCC3)c(NC(=O)c3ccccc3Br)c2)cc1`, the max response was -1.16%.

In the case of `CC(=O)Nc1ccc(S(=O)(=O)N2CCN(c3ccc([N+](=O)[O-])c(NCCN4CCOCC4)c3)CC2)cc1`, the max response was -3.02%.

For the molecule `CCOC(=O)C(CC)/C(C)=N\NC(=O)c1cccc(C)c1` (centres undefined), the max response is 27.9% (active).

With `CCc1ccc(NC(=O)C(C)OC(=O)/C=C/c2cccc([N+](=O)[O-])c2)cc1` (centres undefined), the max response was 59.2% (active).

Consider `COc1cccc(NC(=S)NCc2ccccn2)c1`, for which the max response was 72.3% (active).

Turning to `COc1ccc(C(=O)NC2CC2)cc1OC1CCN(C/C=C/c2ccccc2)CC1`, the max response was 2.49%.

Consider `O=C(NCCCNC(=O)c1ccccc1Cl)c1cnccn1`, for which the max response was -1.06%.

For `O=C(CCCNS(=O)(=O)c1cccc2nsnc12)NCCN1CCN(c2ccccc2F)CC1`, the max response is -4.37%.

Turning to `Cc1cc(C(=O)OCC(=O)N2c3ccccc3NC(=O)C2(C)C)c(C)n1-c1ccccc1`, the max response was -2.79%.

Take `CCn1c(SCC(=O)Nc2ccc3c(c2)OCCO3)nnc1C(C)C`: the max response is -1.89%.

On to `CC(C)(C)C1CCC(C(=O)Nc2cccnc2)CC1` (centres undefined), for which the max response was -2.39%.

Turning to `COc1ccc(S(=O)(=O)N2CCOCC2)cc1C(=O)Nc1nc2ccccc2s1`, the max response was 8.09%.

For the molecule `COc1ccc(C(=O)Nc2sc(C)c(C)c2CN2CCOCC2)cc1`, the max response is 80% (active).

On to `COCc1ccc(C(=O)NC2CC(C)(C)Cc3c2cnn3-c2ccc(C)cc2)o1` (centres undefined), for which the max response was 4.44%.

For `N#Cc1cc([N+](=O)[O-])ccc1Oc1cccc(/C=N/NC(=O)c2ccc(Cl)cc2)c1`, the max response is -2.97%.

On to `CCn1nc(C)c(/C=N/NC(=O)Cc2ccc(Cl)cc2)c1C`, for which the max response is 27.9% (active).

Turning to `COc1ccc(CCC(=O)OCC(=O)Nc2ccc(C)c(S(=O)(=O)N(C)C)c2)cc1`, the max response was -1.02%.

Regarding `O=C(O)CN1c2cccc3cccc(c23)S1(=O)=O`, the max response was 8.16%.

On to `Fc1ccc(CSc2nnc(-c3cc4c(s3)-c3ccccc3CC4)o2)cc1`, for which the max response was 1.49%.

Turning to `Cc1cccc(OCC(=O)NCCCNC(=O)c2ccccn2)c1`, the max response was -3.32%.

Regarding `CCOC(=O)C1=C(CN2CCc3ccccc32)NC(=O)NC1c1ccc(Cl)cc1` (centres undefined), the max response was 15.3%.

Regarding `CCC(C)(C)NC(=O)C(c1ccc(O)cc1)N(C(=O)Cn1nnc2ccccc21)c1ccc(NC(C)=O)cc1` (centres undefined), the max response was -2.51%.

In the case of `Cc1ccc(Cn2c(=N)c(S(=O)(=O)c3ccc(C)cc3)cc3c(=O)n4ccccc4nc32)cc1`, the max response was -2.4%.

With `Cc1cc(=O)oc2c3c(cc(OCC(=O)N[C@H](C(=O)O)c4ccccc4)c12)OC(C)(C)CC3`, the max response is -1.78%.

In the case of `COc1ccc(S(=O)(=O)NCC(=O)NC2CC2)cc1OC`, the max response is -2.51%.

`CCn1cc(C(=O)N2CC=C(c3ccccc3)CC2)c(=O)c2ccc(C)nc21`: the max response was 7.37%.

On to `Cn1nc([N+](=O)[O-])nc1Sc1ccc(C(C)(C)C)cc1`, for which the max response is -3.02%.

The values are drawn from PubChem BioAssay AID2314 (National Center for Advancing Translational Sciences (NCATS), 2010).
